A short description of assay [1]: sensitizers of A549 cells to miR-34 induction, primary screen, imaging, A549 dox-inducible miR-34, nuclei and caspase counts (AID 1347080). The following applies: A549 miR-34 inducible, Hoechst nuclei count, 48 h.
A short description of assay [2]: survival rescue of mitochondrial mutant cells in low glucose, primary screen, MELAS cybrids, Rieske KO mouse fibroblasts, CellTiter-Glo (AID 1508586;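 active = mean z-score across replicates of 1.96 or higher in either the MELAS or the Rieske mutant cell line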;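 note: z relative to plate mean and SD of compound and empty wells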).
[3] abbreviates: stronger effect = lower value, cell number ratio, induced over uninduced.
[4] abbreviates: measured here: relative caspase fold change +Dox/-Dox.
Setting [5] is: measured here: total cells with miR-34 induction, stronger effect = lower value.
The mark [6] stands for this setting: measured here: total cells without miR-34 induction.
Setting [7] is: MELAS cybrid survival, CellTiter-Glo 48 h, stronger effect = higher value.
Setting [8] is: Rieske KO mouse fibroblast survival, CellTiter-Glo 72 h.

Activity calls are given as the source filed them.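 Rule for the calls, unless noted: active = compounds whose cell count with miR-34 switched on is under 0.7 times the count with it off; inactive = the rest.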
Note: test concentration not given here.

On to `CC(C)c1cc(-c2ccc(F)c3ccccc23)nc(N)n1`, for which the fold change in assay [1] (setting [3]) is 0.949 (inactive); in assay [1] (setting [4]), 0.444. Further, the cell count is 7570 in assay [1] (setting [5]) and 7980 in assay [1] (setting [6]). The z-score in assay [2] (setting [7]) was -0.214 (inactive); in assay [2] (setting [8]), 0.0729.

Take `CC(=O)O[C@@]1(C(C)=O)CC[C@H]2[C@@H]3CC(C)C4=CC(=O)CC[C@]4(C)[C@@H]3CC[C@@]21C` (some centres undefined): the fold change is 0.92 (inactive) in assay [1] (setting [3]) and 0.806 in assay [1] (setting [4]). Moreover, the cell count in assay [1] (setting [5]) was found to be 7550; in assay [1] (setting [6]), 8200. For the same molecule, the z-score in assay [2] (setting [7]) was -0.365 (inactive); in assay [2] (setting [8]) it was -0.106.

On to `CCn1c2ccccc2c2cc(Nc3ccnc(NCCCN4CCOCC4)n3)ccc21`, for which the fold change in assay [1] (setting [3]) was 1.23 (inactive); in assay [1] (setting [4]), 0.454. Moreover, the figures for the cell count in assay [1] (setting [5]) and in assay [1] (setting [6]) were 2810 and 2280, respectively. In addition, the values for the z-score in assay [2] (setting [7]) and in assay [2] (setting [8]) were -0.307 (inactive) and 0.428, respectively.

As to `C=C1C(CO)C(O)CC1n1cnc2c(=O)[nH]c(N)nc21` (centres undefined), the fold change in assay [1] (setting [3]) was 1.01 (inactive); in assay [1] (setting [4]), 0.924. For the same molecule, the values for the cell count in assay [1] (setting [5]) and in assay [1] (setting [6]) were 7270 and 7170, respectively. In addition, the z-score in assay [2] (setting [7]) was -0.366 (inactive); in assay [2] (setting [8]), -0.0519.

Regarding `CCc1cnn2c(NCc3ccc[n+]([O-])c3)cc(N3CCCCC3CCO)nc12` (centres undefined), the values for the fold change in assay [1] (setting [3]) and in assay [1] (setting [4]) were 1.13 (inactive) and 0.956, respectively. In addition, the cell count in assay [1] (setting [5]) was 1750; in assay [1] (setting [6]), 1550. The z-score was 1.14 (inactive) in assay [2] (setting [7]) and -3.25 in assay [2] (setting [8]).

As to `Cc1cc(Nc2ccc(NC(=O)c3ccc(Nc4ccnc5ccccc45)cc3)cc2)nc(N)n1`, the fold change is 0.978 (inactive) in assay [1] (setting [3]) and 0.411 in assay [1] (setting [4]). The cell count in assay [1] (setting [5]) turned out to be 6080; in assay [1] (setting [6]), 6210. Further, the z-score is -0.384 (inactive) in assay [2] (setting [7]) and -1.35 in assay [2] (setting [8]).

Turning to `CCNC(=O)C1OC(n2cnc3c(N)nc(NCCc4ccc(CCC(=O)O)cc4)nc32)C(O)C1O` (centres undefined), the fold change in assay [1] (setting [3]) was 1.01 (inactive); in assay [1] (setting [4]) it was 0.733. The cell count in assay [1] (setting [5]) was 7450; in assay [1] (setting [6]) it was 7360. Also, the z-score was 0.177 (inactive) in assay [2] (setting [7]) and -0.329 in assay [2] (setting [8]).

For the molecule `COc1ccc(C2CC(=O)c3c(O)cc(O)cc3O2)cc1O` (centres undefined), the fold change in assay [1] (setting [3]) is 0.926 (inactive); in assay [1] (setting [4]), 0.807. The cell count was determined as 9010 in assay [1] (setting [5]) and 9730 in assay [1] (setting [6]). The z-score in assay [2] (setting [7]) was -0.233 (inactive); in assay [2] (setting [8]), 0.0902.

Turning to `CCNC(=O)c1[nH]nc(-c2cc(Cl)c(O)cc2O)c1-c1ccc(OC)cc1`, the fold change was 1.1 (inactive) in assay [1] (setting [3]) and 0.416 in assay [1] (setting [4]). Further, the cell count is 3020 in assay [1] (setting [5]) and 2740 in assay [1] (setting [6]). Also, the z-score is 2.3 (active) in assay [2] (setting [7]) and -0.612 in assay [2] (setting [8]).

Turning to `CC(=O)OCC(=O)[C@]12N=C(C)O[C@@H]1C[C@H]1[C@@H]3CCC4=CC(=O)C=C[C@]4(C)[C@@H]3C(O)C[C@@]12C` (some centres undefined), the values for the fold change in assay [1] (setting [3]) and in assay [1] (setting [4]) were 0.954 (inactive) and 1.27, respectively. In addition, the figures for the cell count in assay [1] (setting [5]) and in assay [1] (setting [6]) were 5010 and 5250, respectively. Besides, the z-score is -0.0832 (inactive) in assay [2] (setting [7]) and -0.272 in assay [2] (setting [8]).

With `COc1c(O)cc2c(c1O)[C@@H]1OC(CO)C(O)C(O)[C@H]1OC2=O` (some centres undefined), the fold change in assay [1] (setting [3]) is 0.888 (inactive); in assay [1] (setting [4]) it was 1.9. The cell count in assay [1] (setting [5]) came out at 8260; in assay [1] (setting [6]), 9300. In addition, the z-score in assay [2] (setting [7]) was -0.313 (inactive); in assay [2] (setting [8]), 0.533.

As to `CC(=O)O[C@]12COC1CC(O)[C@]1(C)C(=O)C(O)C3=C(C)C(OC(=O)C(O)C(NC(=O)OC(C)(C)C)c4ccccc4)C[C@](O)(C(OC(=O)c4ccccc4)C21)C3(C)C` (some centres undefined), the fold change in assay [1] (setting [3]) was 1.04 (inactive); in assay [1] (setting [4]), 0.7. In addition, the cell count is 2320 in assay [1] (setting [5]) and 2220 in assay [1] (setting [6]). In addition, the z-score in assay [2] (setting [7]) was 6.54 (active); in assay [2] (setting [8]), -0.0789.

Take `CC(NC(=O)Cc1cc(F)cc(F)c1)C(=O)NC1C(=O)N(C)c2ccccc2-c2ccccc21` (centres undefined): the values for the fold change in assay [1] (setting [3]) and in assay [1] (setting [4]) were 0.913 (inactive) and 0.674, respectively. Further, the cell count in assay [1] (setting [5]) amounted to 8480; in assay [1] (setting [6]) it was 9280. In addition, the z-score in assay [2] (setting [7]) is -0.38 (inactive); in assay [2] (setting [8]) it was 1.69.

In the case of `CNc1ncnc2c1ncn2C1OC(CO)C(O)C1O` (centres undefined), the fold change was 0.908 (inactive) in assay [1] (setting [3]) and 0.537 in assay [1] (setting [4]). The cell count in assay [1] (setting [5]) stood at 7310; in assay [1] (setting [6]) it was 8050. Further, the z-score in assay [2] (setting [7]) was -0.0172 (inactive); in assay [2] (setting [8]) it was -0.235.

The values are drawn from PubChem BioAssay.
